High-throughput results: PubChem, SRMLSC
Compounds with a hit are over-represented: about 6.8% of the library has one in this group of screens.
NADH enzymes – inhibition of NAD/NADH coupling enzymes, library profiling; hit rate 0.02% among 65,000; coupled PK/LDH NADH assays, four targets; IC50, µM (titrated, usually from 10 µM), inactives show top-dose inhibition;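 active = single-dose screening hits from any of four coupled enzyme assays that gave an IC50 when retested across doses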;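 note: the DPM-DC format reads NADH fluorescence rather than 340 nm absorbance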
PMK inhibit – S. pneumoniae PMK inhibition; hit rate 0.49% among 65,000; inhibition, % at 10 µM; purified PMK, PK/LDH-coupled NADH absorbance 340 nm;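 active = top-ranked compounds by inhibition in the single 10 µM screen, taking a fixed number of the strongest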;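 note: 0% = full reaction with DMSO carrier and 100% = background rate without enzyme reaction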
Abs 340nm – compounds absorbing at 340 nm; fold change at 10 µM; 65,000 tested, under 10 active; compound absorbance at 340 nm, fold over control;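 active = at 10 µM dose, initial 340 nm absorbance at least 2 fold that of control wells; inactive = change under 2 fold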;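 note: initial absorbance extrapolated from kinetic A340 decline of NADH oxidation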
MK inhibit – inhibitors of Streptococcus pneumoniae mevalonate kinase. inhibition, % at 10 µM. hit rate 0.48% among 65,000. AID 555. purified MK, PK/LDH-coupled NADH absorbance 340 nm;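 active = ranked among the strongest by inhibition in the single 10 µM screen, a fixed top-ranked set picked for dose follow-up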
Fluor 339 460 – intrinsic fluorescence of library compounds, ex339/em460 – biochemical, MLSMR library, data from DPM-DC assay, artefact control, profiling panel; fluorescence fold increase at 10 µM; hit rate 5.5% among 65,000; compound autofluorescence, ex339/em460 nm, NADH buffer; stronger effect = higher value; 1 = no-compound wells, NADH background;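 active = at 10 µM, mean starting fluorescence two-fold or more over control wells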;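 note: signal is the first read of a kinetic run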
Spn DPM-DC inh – blocks S. pneumoniae diphosphomevalonate decarboxylase | purified DPM-DC, PK/LDH coupled NADH fluorescence | calls only at 10 µM | hit rate 0.49% among 65,000 | AID 556;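 active = the 320 compounds with the highest percent inhibition in the single-dose primary screen, excluding strongly autofluorescent ones, cut at about 32% in these data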;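 note: kinetic rate of NADH fluorescence loss reporting ADP formed by the decarboxylase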
Starred values were filed as active, the others as inactive; i = inactive; . = no result given.

SMILES | NADH enzymes | PMK inhibit | Abs 340nm | MK inhibit | Fluor 339 460 | Spn DPM-DC inh
O/N=C(\Cc1cscn1)c1ccc(O)cc1O | 7% | 9 | 1 | 12 | 1.1 | i
Cc1cc(C)n(CCCNCC(O)c2ccccc2)n1 (centres undefined) | 18% | 0 | 1.1 | 53* | 1.1 | i
O=C(NCc1ccc(F)cc1)C1CCC(=O)N1C1CCCCC1 (centres undefined) | 9% | 24 | 1 | 3 | 1.1 | i
COC(=O)c1ccc(C2C(C#N)=C(C)NC3=C2C(=O)CC(C)(C)C3)cc1 (centres undefined) | 4% | 3 | 1 | 5 | 4.7* | .
CC(C)OC(=O)CSc1nc(N)c(C#N)c(-c2cccs2)c1C#N | 0% | 0 | 1.1 | 0 | 1.2 | i
CCN(CC)CCNC(=O)c1ccccc1N | 3% | 5 | 1 | 0 | 2.3* | .
O=C(NCc1nnc(SCC(=O)N2CCN(c3ccccc3)CC2)o1)c1ccco1 | 18% | 12 | 1 | 42* | 1.2 | i
COCCn1c(SCC(=O)NCC2CCCO2)nc2c(c1=O)SC(C)C2 (centres undefined) | 11% | 23 | 1.1 | 3 | 1 | i
Cc1cc(-c2ccc(Cl)cc2)n2nc(N)nc2n1 | 2% | 0 | 1.1 | 4 | 3.6* | .
COc1ccc(-c2nc(C#N)c(N3CCN(c4cccc(Cl)c4)CC3)o2)cc1OC | 11% | 18 | 1 | 16 | 2.1* | i
Cc1nnc2sc(-c3ccc(NC(=O)c4ccc(-c5ccc(Br)cc5)o4)cc3)nn12 | 0% | 0 | 1.1 | 0 | 3.7* | .
Clc1ccc(OCCn2ccnc2)c(Cl)c1 | 4% | 3 | 1.1 | 6 | 1.1 | i
Cc1noc(C)c1CSc1ccccc1C(=O)Nc1nccs1 | 4% | 11 | 1 | 2 | 1.1 | i
O=C(NCCC1=CCCCC1)C1CCN(S(=O)(=O)c2cccc3nsnc23)CC1 | 4% | 9 | 1 | 9 | 1.1 | i
N#CCC(=O)Nc1ncn(Cc2ccccc2Cl)n1 | 2% | 0 | 1 | 0 | 1 | i
CCOC(=O)C1CCN(C(=O)C2CCCCC2)CC1 | 2% | 3 | 1.1 | 4 | 1.1 | i
COc1ccccc1CN(Cc1cc2cc(C)ccc2[nH]c1=O)Cc1nnnn1CC1CCCO1 (centres undefined) | 7% | 8 | 1 | 4 | 1.2 | i
O=C(NC1CCCCCCC1)c1ccccc1O | 8% | 19 | 0.99 | 0 | 3* | i
Cc1cccc2c1NC(C)CC2C (centres undefined) | 2% | 0 | 1 | 3 | 1.1 | i
CCOC(=O)c1c(NC(=O)c2cc(C3CC3)on2)sc2c1CCCC2 | 14% | 27* | 1.1 | 0 | 2.1* | .
CCc1cc2c(=O)c(-c3nc4ccccc4n3C)c(C)oc2c(CN2CCOCC2)c1O | 5% | 5 | 1.1 | 4 | 2.1* | .
Cc1nc2sccn2c1-c1nc(C2CC2)c(C(=O)c2ccc3c(c2)NC(=O)CO3)s1 | 4% | 13 | 1 | 0 | 1.3 | i
CCOC(=O)C1CCCN(Cc2cc(OC)c(O)c(OC)c2)C1 (centres undefined) | 17% | 0 | 1.1 | 50* | 1.1 | i
O=C(Cc1ccccc1)N1CCCC(c2nc(-c3cccs3)no2)C1 (centres undefined) | 2% | 8 | 1 | 3 | 1 | i
O=C1OCc2cccc3cccc1c23 | 17% | 15 | 1.1 | 19 | 2.1* | .
Cc1cc(C)cc(OCc2ccc(C(=O)O)o2)c1 | 8% | 9 | 1 | 7 | 1.1 | i
CCOc1ccc2[nH]c(=O)c(CN(CCOC)C(=O)N3CCOCC3)cc2c1 | 4% | 13 | 1 | 1 | 3* | .
CCOC(=O)CSc1nc2cc(OCC)ccc2cc1C#N | 13% | 8 | 1.1 | 9 | 2.6* | i
Cc1cc(NCCCN2CCOCC2)n2ncc(-c3ccccc3)c2n1 | 12% | 16 | 1.1 | 10 | 2.1* | i
